The list is not random: actives were taken first. Their share in the collection is about 4.9%.
HSF-1 act: HSF-1 activators, primary screen, NIH3T3-HGL cells, MG132 stress, luminescence, single point | NIH3T3-HGL HSF-1 luciferase reporter, 8 h; 100% = twice DMSO control signal | activation, % at 9 µM | hit rate 1.7% among 300,000 | AID 504408, 2011;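 active = mean replicate activation of at least 50% with a set share of replicates each reaching 50%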
MPTP block: mitochondrial permeability transition pore inhibitors, primary screen, biochemical, isolated mouse mitochondria, absorbance. Ca2+ swelling absorbance, 30 min. inhibition, % at 10 µM. hit rate 1.4% among 360,000. AID 602449, 2012;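 active = inhibition of 50% or more, scaled per plate between neutral and stimulator controls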
HSF1 inhib: HSF1 inhibitors in luciferase reporter cells, primary screen, cell-based, NIH3T3, luminescence. NIH3T3-HGL HSE-luciferase, MG132-induced, luminescence 8 h; hits give low values. activity change, negative = inhibition, % at 7.5 µM (by protocol). hit rate 0.77% among 300,000. AID 2098, 2009;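 active = more than half of replicate wells show activity change below -50%, luminescence cut by over half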;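 note: luciferase reports HSF-1 transcriptional activity via heat shock element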
dFosB activator: activators of delta FosB homodimer, primary screen, biochemical, fluorescence polarization, TAMRA-CDK5 oligo, single point; purified delta FosB; percent of positive-control signal above neutral wells; activation, % at 25 µM; hit rate 0.99% among 340,000;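 active = mean activation above about 17%, with every replicate also reaching it, limit read from the data, passing the limit was not always enough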
Target sequence (P13346 whole entry, looked up): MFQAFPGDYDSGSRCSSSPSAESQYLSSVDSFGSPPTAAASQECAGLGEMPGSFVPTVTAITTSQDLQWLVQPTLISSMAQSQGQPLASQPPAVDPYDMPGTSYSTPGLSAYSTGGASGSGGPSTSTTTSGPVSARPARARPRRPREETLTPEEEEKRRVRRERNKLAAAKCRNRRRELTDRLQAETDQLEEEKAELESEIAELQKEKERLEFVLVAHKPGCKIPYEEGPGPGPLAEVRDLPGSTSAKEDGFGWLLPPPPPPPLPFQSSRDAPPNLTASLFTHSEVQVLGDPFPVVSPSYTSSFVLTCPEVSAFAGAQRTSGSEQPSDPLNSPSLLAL
HSP90 inh: HSP90 inhibitors, primary screen, cell lysate, luminescence | AID 1789, 2009 | hit rate 0.91% among 290,000 | Heat shock protein HSP 90 (rabbit reticulocyte lysate; luciferase refolding) | inhibition, % at 5.6 µM | Rabbit reticulocyte lysate, luciferase refolding luminescence, 3 h;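 active = inhibition above the screen-wide mean plus 3 SD, computed separately per campaign, cut at about 16% in these data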;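 note: inhibitors lower the luminescence because luciferase stays unfolded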
Platelet DG rel: inhibitors of platelet dense granule secretion, primary screen, cell-based, MLPCN, human platelets; hit rate 0.22% among 300,000; human platelet-rich plasma, SFLLRN dense granule ATP release, luminescence; inhibition, %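 (compounds screened at 7.5 µM in platelet-rich plasma)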;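 active = mean replicate score, as percent of positive control, at or above 50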
HSP90 inh confirm: HSP90 inhibitors, confirmation, cell lysate, luminescence; shares compounds with HSP90 inh; AID 1846, 2009; inhibition, % at 5.9 µM; hit rate 64% among 2,300; rabbit reticulocyte lysate, luciferase refolding luminescence, 3 h; in the data active = inhibition above about 18%
luciferase ctr: firefly luciferase inhibitors, HSP90 counter-screen, confirmation, artefact control for HSP90 inhibitor project, biochemical, luminescence, triplicate; shares compounds with HSP90 inh; purified native firefly luciferase; inhibition, % at 5.9 µM; hit rate 48% among 2,300; AID 1847, 2009;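 active = inhibition above the mean inhibition of all tested sample wells plus 3 SD, cut at about 10% in these data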
Each line names hits and unclear results; the compound was inactive in the other large screens (follow-up assays come after a bar, where shown); ! = not active in a repeat.

O=S(=O)(Nc1ccc2c(c1)OCCO2)c1cccc2nsnc12	HSF1 inhib -59, HSP90 inh 20 | HSP90 inh confirm 31 | luciferase ctr 50
COc1ccc2c(c1)c(/C=N/Nc1ccc(C(=O)O)cc1)c(C)n2C	HSP90 inh 30 | HSP90 inh confirm 41 | luciferase ctr 35
O=C(N/N=C/c1ccc(O)cc1)c1ccc(NC(=O)c2ccccc2Br)cc1	HSP90 inh 19.9 | HSP90 inh confirm inactive | luciferase ctr inactive
COc1ccc(NC(=O)N2CCN(c3nc(-c4cccc(OC)c4)cs3)CC2)cc1	none
CC(CC(=O)Nc1ncc([N+](=O)[O-])s1)c1ccccc1 (stereo not drawn)	none (no result: HSF-1 act, HSF1 inhib, Platelet DG rel)
O=C(O)c1cccc(-c2nc3ccccc3[nH]2)c1	HSP90 inh 73 | HSP90 inh confirm 80 | luciferase ctr 60
O=C(O)CC1(CC(=O)Nc2ccccc2N2CCOCC2)CCCC1	none
O=C(O)Cc1ccc(NC(=O)Cc2ccc3ccccc3c2)cc1	none
CC(C)Nc1nc(NC(C)C)nc(SCC(N)=O)n1	none
CCOC(=O)c1ccc(N(CCC2CO2)S(=O)(=O)c2ccc(C)cc2)cc1 (stereo not drawn)	none (no result: HSP90 inh, Platelet DG rel)
O=C(O)c1ccc(N/N=C/c2ccc(OC(=O)c3ccccc3Cl)cc2)cc1	HSF1 inhib -55, HSP90 inh 36 | HSP90 inh confirm 88 | luciferase ctr inactive
CCc1nnc(N/N=C/c2ccccc2F)n1N	HSF-1 act 58.9, HSP90 inh 79.8 | HSP90 inh confirm inactive | luciferase ctr inactive
CC(C)C1Cc2c(sc3ncnc(NN)c23)CO1 (stereo not drawn)	none
Cc1ccc(NC(=O)c2ccccc2)cc1	none
C=CCn1c(SCC(=O)Nc2ccc(F)cc2)nnc1-c1cnccn1	none
COc1ccc(/C=N/Nc2cc(OC)ncn2)cc1	HSF-1 act 68.5, HSP90 inh 17.6, Platelet DG rel 52.3 | HSP90 inh confirm 30.7 | luciferase ctr 25.7
CC(C)n1cc(CN2CCCC(C(=O)Nc3cccc(-c4cc5ccccc5[nH]4)c3)C2)cn1 (stereo not drawn)	HSP90 inh 18 | HSP90 inh confirm inactive | luciferase ctr inactive
C#CCOCCOCCOCCNc1nc(N2CCN(C(=O)CCCCCCCCCCNC(=O)Cn3cc(CCCCCN)nn3)CC2)nc(N2CCN(C(=O)CCCCCCCCCCNC(=O)[C@H](CO)n3cc(CCCCCN)nn3)CC2)n1	none (no result: HSF-1 act, HSF1 inhib, HSP90 inh, Platelet DG rel)
CC(=O)c1c(C)[nH]c(C(=O)Nc2ccc(C)cn2)c1C	HSP90 inh 27.2 | HSP90 inh confirm 78.9 | luciferase ctr 69.6
Cc1cc2nc(-c3cccnc3SCC(=O)NCc3ccco3)[nH]c2cc1C	HSP90 inh 18 | HSP90 inh confirm 23 | luciferase ctr inactive
COc1ccc(C(=O)NC(=S)Nc2ccc(Cc3ccncc3)cc2)cc1	none
COc1ccccc1NC(=O)CN1CCCCCC1	none
COc1ccc(-n2c(SCC(=O)Nc3ccc(Br)cc3)nc(O)cc2=O)cc1	none
Cc1ccc(S(=O)(=O)N2CCC(C(=O)OC(C)C(=O)NCc3ccccc3)CC2)cc1C (stereo not drawn)	none
COC(=O)c1ccc(Cn2nc(C)cc2C)cc1	HSP90 inh 24 (no result: Platelet DG rel) | HSP90 inh confirm inactive | luciferase ctr inactive
CCOC(=O)C1=C(COc2ccccc2)NC(=O)NC1c1ccc(Cl)cc1 (stereo not drawn)	none
COc1ccc(NC(=O)O/N=C/c2c(C)nn(C(C)(C)C)c2C)cc1	HSF1 inhib -71, HSP90 inh 33 | HSP90 inh confirm 51 | luciferase ctr 53
COc1ccc(N2C(=O)/C(=C\c3ccco3)N=C2SCC(=O)NC(C)C)cc1Cl	none
O=C(NC1CCCC1)C(c1cccs1)N(C(=O)c1csnn1)c1ccccc1F (stereo not drawn)	none
Cc1cc(C)n(Cc2ccc(C(=O)O)cc2)n1	none (no result: HSF-1 act, HSF1 inhib)
C=CCn1c(=O)c2c(nc3n2CC(C)CN3CCc2ccccc2)n(C)c1=O (stereo not drawn)	none
CC(C)(C)c1ccc(C(=O)O/N=C(\N)c2ccccn2)cc1	HSF1 inhib -89, HSP90 inh 73 | HSP90 inh confirm 64 | luciferase ctr 83
COc1ccc(C(C)(O)c2nc(-c3cccc(C(F)(F)F)c3)cs2)cc1 (stereo not drawn)	none (no result: HSF-1 act, HSF1 inhib, dFosB activator, HSP90 inh, Platelet DG rel)
O=C(O)c1ccc(N/N=C/C2=C(N3CCOCC3)C(=C\c3ccccc3)/CC2)cc1	HSF1 inhib -60, HSP90 inh 18 | HSP90 inh confirm inactive | luciferase ctr inactive
CC(=O)c1c(C)[nH]c(C(=O)Nc2nc(C)cs2)c1C	HSP90 inh 51.2 | HSP90 inh confirm 77.1 | luciferase ctr 66.1
CNc1nc(N)c([N+](=O)[O-])c(NC2CCCCC2)n1	none
O=C(O)c1ccc(N/N=C/c2ccc(-c3ccccc3Cl)o2)cc1	HSF1 inhib inconclusive, HSP90 inh 53 | HSP90 inh confirm 60 | luciferase ctr 46
CCc1nnc(N/N=C/c2ccccc2Cl)n1N	HSF-1 act 72.5, HSP90 inh 71.9 | HSP90 inh confirm inactive | luciferase ctr inactive
Cc1cccc2cc(-c3nc4ccc(C(=O)O)cc4[nH]3)c(=O)oc12	HSP90 inh 21 | HSP90 inh confirm inactive | luciferase ctr 21
CCCC12CN3CC(C)(CN(C1)C3c1ccc(OC(C)C)cc1)C2=O (stereo not drawn)	none
CC(C)c1ccc(NC(=O)c2csnn2)cc1	HSP90 inh 20 | HSP90 inh confirm 33 | luciferase ctr 23
CCCOc1ccc2cc(-c3ccccn3)c(=O)oc2c1	HSP90 inh 36 | HSP90 inh confirm 85 | luciferase ctr 80
COc1cc(-c2nnc(COC(=O)c3ccc(C)o3)o2)cc(OC)c1OC	none (no result: HSF-1 act, HSF1 inhib, HSP90 inh, Platelet DG rel)
Cc1ccc(S(=O)(=O)/N=C(\N)Nc2nc(C)c3ccc(C)cc3n2)cc1	none
Cc1ccc(C(=O)O/N=C(\N)c2ccccn2)cc1C	HSF1 inhib -74, HSP90 inh 61 | HSP90 inh confirm 71 | luciferase ctr 84
CC(C)c1ccc(/C=N/Nc2ccc(C(=O)O)cc2)cc1	HSF1 inhib -90, HSP90 inh 61 | HSP90 inh confirm 90 | luciferase ctr 85
Nc1nc2ccc(Cl)cc2cc1C(=O)NC1CC1	none (no result: HSF-1 act, HSF1 inhib, dFosB activator, HSP90 inh, Platelet DG rel)
O=C1COc2ccc(-c3csc(=Nc4ccc(OC(F)F)cc4)n3CC3CCCO3)cc2N1 (stereo not drawn)	none

Source: PubChem BioAssay
